SMILES strings stand for the structures. Active and inactive are the calls of the source. Calls follow the shape of the full dose curve.

Data on 5 compounds can be found in PubChem BioAssay AID602450 (National Center for Advancing Translational Sciences (NCATS), 2012).

This assay in a line: qHTS Assay for Inhibitors of Influenza NS1 Protein Function: Viral Replication TCID50 SAR for Probe. The conditions noted are these: Influenza virus replication in cells, TCID50 titer reduction. The text has this: Influenza is a world-wide public health problem and emerging forms of the virus have the potential to cause a pandemic of equal or greater magnitude to the outbreaks recorded in 1918, 1957 or 1968. Vaccine development is proceeding and there also exist two classes of anti-influenza compounds. However these therapeutic modalities are neither fully effective nor widely enough available to fulfill global needs. In addition their potential usefulness against newly emergent strains is not known. Efforts are needed to develop novel agents against influenza virus, including broad-spectrum agents. Identification of small molecules that inhibit NS1 function either directly or by interfering with specific cellular pathways may be a key to increasing our defense against the virus.
We have miniaturized and optimized a cell based assay in which NS1 from influenza A is expressed in the budding yeast S. cerevisiae. NS1 is a multi-functional protein that counters the host innate immune response and facilitates viral versus cellular gene expression. Expression of NS1 causes a pronounced slow growth phenotype in yeast due to its intrinsic molecular activities. Small molecules that suppress the slow growth phenotype can be identified by a straightforward growth recovery assay using optical density (OD) as the measurement. The same yeast strain not expressing NS1 was used as positive control in the yeast growth recovery assay.
Hits resulting from this primary screen and other follow-up screens, were tested in two concentrations in this viral replication assay.
NIH Chemical Genomics Center [NCGC]
NIH Molecular Libraries Probe Centers Network [MLPCN]
Assay Submitter (PI): Daniel Engel, University of Virgina
Cell monolayers were infected at an m.o.i. of 0.1 for 48 h in the presence or absence of the compound, which was added at the beginning of infection. Virus titres were determined by TCID50 analysis (Reed, L. J. & Muench, H. (1938). A simple method of estimating fifty per cent endpoints. Am J Epidemiol 27, 493-497).
(Quantitative high-throughput screening tests each substance at several concentrations.)
On to `COc1cc(-c2ccnc3c2c(C)nn3-c2ccc(C(F)(F)F)cc2)ccc1O`, for which the Potency is 155 nM (active).
As for `COc1cc(-c2c(C#N)c(N)nc3c2c(C)nn3-c2ccc(F)cc2)ccc1O`, the figure is 101 nM (active).
On to `Cc1nn(-c2ccc(Cl)cc2)c2nc(N)c(C#N)c(-c3ccc(O)c(O)c3)c12`, for which the Potency was 279 nM (active).
On to `Cc1ccc(-n2nc(C)c3c(-c4ccc(O)c(O)c4)c(C#N)c(N)nc32)cc1C`, for which the Potency is 234 nM (active).
In the case of `COc1cc(-c2ccnc3c2c(C)nn3-c2cccc(C(F)(F)F)c2)ccc1O`, the Potency is 82.7 nM (active).
